Results reported in PubChem BioAssay (EPA / NIEHS).
Calls of active or inactive are those of the source. How the source made its calls: active means hit-call score of the fitted dose curve at least 0.9, where 1 is the maximum; inactive means score below 0.9.

read-out: Cytochrome P450 (CYP24A1), CYP24A1 (gene 1591); test: LTEA_HepaRG_CYP24A1: Life Technologies and Expression Analysis (LTEA) Assay for Cytochrome P450 (CYP24A1) using HepaRG (AID 2283478); conditions: mRNA level, 48 h; actives raise or lower the signal
In short: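 HepaRG cells plated 48 h, then exposed in duplicate in serum-free induction medium for 48 h to 8-point half-log series from 100 uM in 0.5% DMSO. CYP24A1 mRNA by Fluidigm qRT-PCR, normalized to ACTB, GAPDH, POLR2A; bidirectional fit versus DMSO.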

| SMILES | outcome |
| --- | --- |
| CN(C)CCCN1c2ccccc2Sc2ccc(Cl)cc21 | inactive |
| c1ccc2occc2c1 | inactive |
| NC(=Nc1ccccc1)Nc1ccccc1 | inactive |
| CCN(CC)CCOc1ccc(C(=C(Cl)c2ccccc2)c2ccccc2)cc1 | inactive |
| NCCOCCOCCN | inactive |
| Oc1ccccc1O | inactive |
| CCc1nc(N)nc(N)c1-c1ccc(Cl)cc1 | inactive |
| Cc1cc(SC2=C(O)C[C@@](CCc3ccc(N)cc3)(C(C)C)OC2=O)c(C(C)(C)C)cc1CO | inactive |
| CCCCC(CC)CO (stereo unspecified) | inactive |
| Nc1nc(Cl)nc2c1ncn2[C@H]1C[C@H](O)[C@@H](CO)O1 | inactive |
| O=C(O)CC(O)(CC(=O)O)C(=O)O | inactive |
| O=C(NS(=O)(=O)/C=C/c1cccs1)c1ccc(F)cc1Br | inactive |
| CC(COCC(C)OC(=O)c1ccccc1)OC(=O)c1ccccc1 (stereo unspecified) | inactive |
| Cc1cn([C@H]2C=C[C@@H](CO)O2)c(=O)[nH]c1=O | inactive |
| C#CC(O)C(CC)CCCC (stereo unspecified) | inactive |
| CSc1ccc(Oc2ccc(S(N)(=O)=O)cc2CN(C)C)cc1C | inactive |
| CCCCOC(=O)CCCCC(=O)OCCCC | inactive |
| N[C@@H](Cc1c[nH]c2ccccc12)C(=O)O | inactive |
| CCCCC(CC)COP(=O)(OCC(CC)CCCC)OCC(CC)CCCC (stereo unspecified) | inactive |
| CC(N)=O | inactive |
| O=C1CCCCC1 | inactive |
| O=NO | inactive |
| Cc1cc(Cc2ccc(N)c(C)c2)ccc1N | inactive |
| CCCCCCCCCCCCCCOS(=O)(=O)O | inactive |
| Nc1nc(=S)c2[nH]cnc2[nH]1 | inactive |
| COc1ccc(OC(F)(F)F)cc1CN[C@H]1CCCN[C@H]1c1ccccc1 | inactive |
